Reference: PubChem BioAssay (NCATS)
Records with an inconclusive call do not appear. Values without a mark were called inactive. Calls of active or inactive are those of the source. Calls come from the whole dose curve; as a rule, active = well fitted cell-killing curve with a large enough effect; inconclusive = small, poorly fitted or top-dose-only effect, or effect the other way; inactive = flat fitted curve, though single readings scatter.

Test system: HeLa
Test: Primary qHTS to identify gynecologic anti-cancer compounds using libraries of approved drugs and bioactive compounds (AID 1345084); note: nearly all actives have a fitted effect of over 55% in size
Settings: Gynecologic cancer cell panel viability, ATPlite luminescence, 48 h; series mostly up to 57.5 µM; activity change, negative = cytotoxicity: at the top concentration
Method in brief: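 Cells, 1,000 per well, plated 16 h, then exposed 48 h at 37 C to compounds. Viability by ATPlite luminescence after 15 min at room temperature.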
% is set by controls: 0 for no effect and ±100 for the full control effect.

SMILES | activity change, negative = cytotoxicity | Potency
CC(C)(C)c1nnc(NS(=O)(=O)c2ccc(N)cc2)s1 | 0.659% | 
N=C(N)N | 7.2% | 
Cc1ccc(C(=O)c2ccc(CC(=O)O)n2C)cc1 | 0.385% | 
CCCCCCCC/C=C/C(=O)O | -5.56% | 
O=C(/C=C/c1ccccc1)NCCO | -13.2% | 
COc1cc2c3cc1Oc1cc(ccc1O)C[C@@H]1c4c(cc(OC)c(O)c4Oc4ccc(cc4)C[C@@H]3N(C)CC2)CC[N+]1(C)C | 6.34% | 
O=C(O)Cc1ccc2c(c1)C(=O)c1ccccc1CO2 | -0.696% | 
O=C(Nc1ccc(C(=O)O)c(O)c1)c1ccccc1 | 0.88% | 
CO[C@@]1(NC(=O)Cc2cccs2)C(=O)N2C(C(=O)O)=C(COC(N)=O)CS[C@@H]21 | 7.4% | 
Nc1ccc(O)c(C(=O)O)c1 | 17.9% | 
C=CCCCCCCCCC(=O)O | -4.19% | 
Nc1c(CC(=O)O)cccc1C(=O)c1ccc(Br)cc1 | 11.5% | 
O=C(OCc1ccccc1)c1ccccc1 | 13.6% | 
CCCCCCCCCCCCOCCO | -0.95% | 
CN(C)[C@@H]1C(=O)C(C(=O)NCN2CCCC2)=C(O)[C@@]2(O)C(=O)C3=C(O)c4c(O)cccc4[C@@](C)(O)C3C[C@@H]12 (stereo partly specified) | 13.4% | 
O=C(O)Cc1ccc(-c2ccccc2)cc1 | 12.9% | 
Cc1c(Nc2ncccc2C(=O)O)cccc1C(F)(F)F | -25.8% | 
CC(C(=O)O)c1ccc2c(c1)[nH]c1ccc(Cl)cc12 (stereo unspecified) |  | inactive
CCCOC(=O)c1ccc(O)cc1 | -7.57% [at 116 µM] | 
CCCCCCCCCCCC(=O)[O][Sn]([CH2]CCC)([CH2]CCC)[O]C(=O)CCCCCCCCCCC | 0.0058% | 
O=C(O)/C=C\C(=O)O | 11.2% | 
